High-throughput results from PubChem BioAssay.
Pf Dd2 growth = qHTS Primary assay for Inhibitors of Plasmodium falciparum Dd2 growth in vitro. hit rate 4.3% among 120,000. AID 1347417, 2020. P. falciparum Dd2 growth, SYBR Green, 72 h. Potency, µM (series often up to 28.9 µM), without a hit: at the top dose activity, negative = inhibition, hits mostly inhibitors; active = well fitted inhibition curve with a large enough effect;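 also: plate controls were DMSO vehicle for no effect and reference drug for full effect; nearly all actives have a fitted effect of over 65% in size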
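Readout: SYBR Green fluorescence, 485 nm excitation, 535 nm emission, after ~16 h lysis at 37C. Before that, Dd2-infected red cells (2.5% hematocrit) grew 72 h with compound, 29 uM top final concentration.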
The depositor's hits bear a star; i = inactive; [ ] = another dose, or the depositor's remark. The sample as a whole holds a higher share of hits than the screen did. Potency is read from the fitted curve at half-maximal effect.

SMILES	Pf Dd2 growth
COc1ccc(Nc2cc(C(=O)NCCCN(C)C3CCCCC3)c3ccccc3n2)cc1	5.62µM*
O=C(COc1ccccc1)NC[C@H]1O[C@H](Cc2cc(CN3CCNCC3)on2)CC[C@@H]1O	8.0%
COCCC(=O)N1CCCOCCNC(=O)[C@@H]2CCC[C@@H]21	12.6%
CC(C)N[C@@H]1CO[C@H](CNC(=O)c2ccncc2)[C@H]1O	26.1%[44.1 µM]
O=C1CCN(C2CCCCC2)CCOCCN1	-26.0%
O=C(O)CCC(=O)N1Cc2[nH]cnc2C[C@H]1C(=O)NC1CCCCC1	8.2%[44.1 µM]
CC(C)NC(=O)NC1CC2(CCN(C(=O)c3ccccc3)CC2)c2ccccc21 (stereo not drawn)	-22.3%
CC1(C(=O)O)CCN(C(=O)c2ccc3c(c2)OC(F)(F)O3)CC1	34.4%
C1CCC2(CC1)C(OCC1CC1)CN2C1CCNCC1 (stereo not drawn)	3.98µM*
Cc1cn2nc(C(=O)NCc3ccccc3C)cc2c(=O)[nH]1	24.8%
COc1ccc(N2CC(NC(=O)COc3cccc(C)c3)CC2=O)cc1OC (stereo not drawn)	5.8%
O=C(O)[C@@H]1CN(Cc2ccccc2)C[C@@H]1C(=O)N1CCN(c2ccccn2)CC1	-8.4%
O=C1NCCCCCN(Cc2ccc(F)cc2F)[C@H]2CCC[C@@H]12	i
Cc1cc(C)cc(NC2=N[C@H]3[C@@H](O)[C@H](O)C[C@H](C(=O)N4CCC(C(N)=O)CC4)[C@H]3S2)c1	-16.1%
Cc1ccc(C(=O)N2CC(Oc3ccc(F)cc3C)C2)cc1	11.2µM*
O=C(C[C@@H]1C[C@H]2O[C@H](CNCc3ccccc3Cl)[C@@H](O)[C@H]2O1)N1CCOCC1	1.0%[44.1 µM]
COc1ccc(CCNC(=O)c2ccc(Nc3nc4ccccc4n4nnnc34)cc2)cc1OC	8.91µM*
COc1cccc(N2CC(C(=O)NCc3ccc(F)cc3)NC2=O)c1 (stereo not drawn)	-13.7%[44.1 µM]
CCN1c2cc(C(=O)NCc3ccccc3C)ccc2C(=O)N2CCCCCC21 (stereo not drawn)	6.31µM*
OCC1(CN2CCCC2)CCN(C/C=C/c2ccccc2)CC1	7.08µM*
COc1ccc(NC(=O)c2c(NC(=O)COc3ccc(Cl)cc3)sc3c2CCCCC3)cc1	3.16µM*
Cc1ccc(-n2nc(-c3c(C)nc4scc(CC(=O)NC(C)c5ccccc5)n4c3=O)cc2C)cc1 (stereo not drawn)	-1.5%
CNc1ccc(C)cc1C(=O)N1CCC2(CCCN(C)CC2)CC1	10µM*
O=C1CCCCCN1C1CCN(Cc2ccc(OC(F)(F)F)cc2)CC1	i
CC(C)C[C@@H]1N[C@H](C(=O)NC2CC2)Cc2cn(Cc3nccn3C)c3cccc1c23	11.2µM*
SMILES	Pf Dd2 growth
O=C1[C@@H]2CSC(c3ccc(C(F)(F)F)cc3)N2C(=O)N1c1ccccc1 (stereo partly drawn)	11.5%
O=C(c1cccnc1)N1C[C@@H]2OCC(=O)N(Cc3ccncc3)[C@@H]2C1	19.6%[44.1 µM]
CN1C(=O)CCC2(CNC(=O)c3ccc(Cn4ccnc4)o3)CCC=C12 (stereo not drawn)	-1.4%
O=C(NC1CC1)C1CN(Cc2ccccc2)C(=O)N1 (stereo not drawn)	14.8%[44.1 µM]
N#Cc1cccc(NC(=S)N[C@H]2CO[C@H]3[C@@H]2OC[C@@H]3n2nnnc2Oc2ccccc2)c1	i
CCOc1ccc(NC(=O)CCNc2c(C)nc3cnccn23)cc1	-17.4%
COc1ccccc1NC(=O)c1sc2nc(N3CCOCC3)c3c(c2c1N)CC(C)(C)OC3	-3.3%
O=C(O)Cc1cccn1-c1cccc(Cl)c1	i
COc1cccc(CN2CCOC3(CCN([S+](=O)([O-])c4c(C)noc4C)CC3)C2=O)c1	-12.3%
CC1(C)[C@H](Cc2cc(CO)on2)C[C@@H]1NC(=O)C1CCC1	1.2%[44.1 µM]
O=C(NCCCN1CCCCC1)c1[nH]c2ccccc2c1Sc1ccc(Cl)cc1	i
Cc1ccc(-n2ncc(C(=O)N3CCc4ccccc4C3)c2C2CCN(C(=O)OC(C)(C)C)CC2)cc1C	-2.2%
COCCn1c(=N)c(C(=O)NC2CCCC2)cc2c(=O)n3cc(C)ccc3nc21	3.3%
Cc1ccccc1CN1Cc2nc(-c3ccsc3)ccc2OCC1=O	-0.7%[44.1 µM]
Cc1ccsc1[C@@H]1CCN(C(=O)CCc2ccc(F)cc2F)C[C@H]1O	-9.5%
O=C(CC1CCN(S(=O)(=O)c2ccccc2)C1)NCc1ccccc1 (stereo not drawn)	-19.6%
Fc1ccc(NC(=S)N[C@H]2CO[C@H]3[C@@H]2OC[C@@H]3n2nnnc2Oc2ccc3c(c2)OCO3)cc1	i
CS(=O)(=O)c1oc(-c2ccc(F)cc2)nc1S(=O)(=O)c1ccc(Cl)cc1	10.0%
CCCN(C(=O)c1cc2ccc3cccnc3c2[nH]1)c1ccc(F)cc1	-18.6%
C=CCN(C)C(=O)C[C@@H]1c2nc(NC(=O)c3cccs3)sc2C[C@@H]2[C@](C)(CO)[C@H](O)CC[C@]21C	11.2µM*
O=C1Nc2ccccc2CC12CN(Cc1cscn1)C2	9.7%[44.1 µM]
O=C(N[C@@H]1CN(Cc2ccc(F)cc2Cl)C[C@H]1CO)C1CCC1	8.91µM*
Cc1ccc(-n2c(/C=C\c3ccc(F)cc3)nc3ccccc3c2=O)cc1Cl	i
Cc1cccc(CN2C(=O)C3(CCOCC3)CC2c2nnnn2C(C)(C)C)c1 (stereo not drawn)	3.9%
Cc1cn2nc(C(=O)NCc3ccco3)cc2c(=O)[nH]1	7.6%
SMILES	Pf Dd2 growth
COc1ccc(/C=C/c2ccc3c(c2)C(=O)N2CC[C@H](NC(=O)COCC(=O)O)[C@H]2C(=O)N3)cc1	-13.0%
Cc1ccc(-c2cccc(C=O)c2)c(C)c1	3.8%[44.1 µM]
COc1ccc(Cc2nc3nccc(-c4cccc(OC)c4)n3n2)cc1	i
Cn1nccc1C(=O)N1CCCCCCNC(=O)CC1c1ccccc1 (stereo not drawn)	-16.0%
O=C1CC(c2ccccc2)N(Cc2ccncc2)CCCN(C(=O)c2ccsc2)CCN1 (stereo not drawn)	5.62µM*
CCc1nc2c(c(-c3ccc(Cl)cc3)n1)CN(Cc1ccc(OC(F)(F)F)cc1)CC2	8.91µM*
COC(=O)[C@@H]1Cc2ncn(C(C)C)c2CN1S(=O)(=O)c1ccc(C#N)cc1	-5.0%[44.1 µM]
CCOc1ccc2c(n1)CCN(C(=O)Cc1cccc(F)c1)C2	10.6%
CN1C[C@H](NCc2cccc(Cl)c2)CCC[C@@H](C(=O)NC2CC2)CC1=O	9.1%[44.1 µM]
CCn1cc(S(=O)(=O)c2cc(C)cc(C)c2)c(=O)c2cc(F)c(N3CCOCC3)cc21	20.3%
O=C(Nc1ccc2c(N3CCCC3)ncnc2c1)c1cccc(Br)c1	0.891µM*
COCc1cc(=O)n(CC(=O)Nc2cccc(C(F)(F)F)c2)c(N2CCOCC2)n1	i
Cc1cc(C)c(Cn2c(C3CC(=O)N(c4ccc(F)cc4)C3)nc3ccccc32)c(C)c1 (stereo not drawn)	i
COc1ccc(-c2cc(N3CCCN(C(=O)c4ccc5ncccc5c4)CC3)n[nH]2)cc1	i
O=C(CC[C@@H]1CNC(=O)[C@@H]2C[C@H](NCc3ccc(OC(F)(F)F)cc3)CN12)Nc1ccccc1	i
CCC(Nc1ccc(-c2nc(-c3ccco3)no2)cc1[N+](=O)[O-])c1ccccc1 (stereo not drawn)	10µM*
COc1ccc(CN2CCc3nc(C(C)C)nc(-c4ccc(O)cc4)c3C2)cc1	8.91µM*
CCOC(=O)C1CCCN(S(=O)(=O)c2cc(Br)cc3c2N(C(C)=O)CC3)C1 (stereo not drawn)	21.0%
CC1=C[C@@H](CNC(=O)C2CCCCC2)[C@H](C(C)C)C[C@H]1Cc1nc2c(C)cccc2[nH]1	-25.3%[44.1 µM]
c1ccc(CN2CCNc3cc(-c4ccncc4)ncc3C2)cc1	-25.5%[44.1 µM]
